Source: ChEMBL document CHEMBL3988442, “University of Dundee, Small-Polar-MMV Screening Library” (2021)

molecular target: T1, Tyrosyl-tRNA synthetase, putative (Trypanosoma cruzi (strain CL Brener)) (UniProt Q4DSP6); experiment: Trypanosoma cruzi tyrosyl tRNA synthetase (TcYRS) SOP; assay type: functional; set-up: scale not given: direction of the effect not stated beside the values; conditions: 30 µM
T1 sequence (whole entry): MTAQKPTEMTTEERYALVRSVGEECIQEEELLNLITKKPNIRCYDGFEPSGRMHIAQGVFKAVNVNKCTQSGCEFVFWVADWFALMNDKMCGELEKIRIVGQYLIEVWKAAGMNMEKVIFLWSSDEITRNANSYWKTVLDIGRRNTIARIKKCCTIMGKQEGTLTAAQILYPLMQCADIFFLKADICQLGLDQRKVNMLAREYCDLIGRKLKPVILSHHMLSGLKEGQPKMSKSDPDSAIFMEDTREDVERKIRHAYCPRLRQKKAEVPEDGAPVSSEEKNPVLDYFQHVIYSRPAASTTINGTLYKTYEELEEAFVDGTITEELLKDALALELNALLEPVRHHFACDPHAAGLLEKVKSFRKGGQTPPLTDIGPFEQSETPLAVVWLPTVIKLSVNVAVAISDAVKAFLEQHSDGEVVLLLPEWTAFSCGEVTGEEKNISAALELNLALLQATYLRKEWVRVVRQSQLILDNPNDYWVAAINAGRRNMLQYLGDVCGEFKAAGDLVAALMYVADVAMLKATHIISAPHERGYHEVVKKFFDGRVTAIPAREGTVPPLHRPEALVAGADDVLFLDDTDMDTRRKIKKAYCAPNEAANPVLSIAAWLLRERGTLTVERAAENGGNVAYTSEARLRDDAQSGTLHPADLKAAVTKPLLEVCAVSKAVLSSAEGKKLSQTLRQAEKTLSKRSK

SMILES	Percent Effect [%]
CCn1cnnc1CNC(=O)N1CCC(Cc2cccnc2)CC1	-4.71
Cc1nc(CN2CCCC(NCc3c(C)nc4sccn34)C2)no1 (stereo not drawn)	19.5
Cn1nc2c(cc1=O)CN(CCc1nc3ccccc3c(=O)[nH]1)CC2	0
COc1ccc(CNC(=O)NCc2c(C)cc(C)[nH]c2=O)cc1	13.6
CN(C)C(=O)NC1COC2(CCN(Cc3nccn3C)CC2)C1 (stereo not drawn)	6.41
O=C(CN1CCC(C(=O)c2cc(F)ccc2F)CC1)NC1CCCC1	0
CCN1C[C@H]2CCN(C(=O)NC3CCCC3)CC[C@H]2S1(=O)=O	5.13
CCC1=N[C@@]2(CC[C@@H]3CN(Cc4ccccc4F)C[C@@H]32)C(=O)N1CC	18.3
CN1CCC(Oc2ccc(NC(=O)c3ccccc3Br)cc2)CC1	3.7
Cc1cc(C(=O)NCC2COCc3c(C)nnn3C2)no1 (stereo not drawn)	11.1
Cc1cnc(CNC(=O)NCc2cccnc2N(C)C)s1	7.32
CCCNC(=O)N1CCN(Cc2cc(C)no2)CC1	23.5
COc1cccc2c1ccn2CCC(=O)N1CCCC(C(=O)O)C1 (stereo not drawn)	0
Cc1csc(CNC(=O)NCC(O)c2cccc(Cl)c2)n1 (stereo not drawn)	12.2
Cc1noc(Cl)c1CCC(=O)N1CCN(c2ncccn2)CC1	13.6
Cc1ccccc1-c1cncc(C2CCN(C)CC2)n1	3.9
Cc1ccc(CN2CCOC3(CCCN(C(=O)c4ccco4)C3)C2)s1 (stereo not drawn)	13.6
CS(=O)(=O)NCc1nnc2n1CCN(CC1CC1)C2	12.8
Cc1ccc(=O)n(CC2(O)CCN(Cc3cnc(C)nc3)CC2)n1	3.9
CN(C)S(=O)(=O)N1CCCC1CC(=O)c1cccs1 (stereo not drawn)	4.88

SMILES	Percent Effect [%]
COc1cc(CNC2CCc3nc(C(C)C)nn3C2)cc2c1OCO2 (stereo not drawn)	-6.17
CCOCC1CN(Cc2ccoc2)Cc2nn(CC3CC3)cc21 (stereo not drawn)	6.1
O=C(c1cc(COc2ccc3c(c2)OCO3)[nH]n1)N1CCCC1	6.17
CCCS(=O)(=O)N1CCC(NC(=O)c2cc(C)c(CC)s2)CC1	18.5
CCOC(=O)C1CCN(C(=O)Cn2ccc3cc(Br)ccc32)CC1	10.3
CCOc1cc(C)ccc1NC(=O)N(C)Cc1cnn(C)c1	16.1
COc1ccc(C(=O)N2CCC(Nc3ccc(C)nn3)CC2)c(F)c1	-2.53
CC(C)CCc1noc(CN2CCCN(C(=O)c3ccco3)CC2)n1	3.7
Cc1noc2nc(C3CCN(Cc4ccncc4)CC3)cc(C(F)F)c12	-1.3
COCC1CN(Cc2ccc(C)o2)Cc2cn(C)nc21 (stereo not drawn)	20
Cc1cnn(CCNCc2ccccc2Oc2cccnc2)c1	7.59
CN(CCCC#N)C1CCCN(Cc2noc(C3CC3)n2)C1 (stereo not drawn)	7.69
Cc1cc(C)nc(CCNC(=O)[C@H]2CNC[C@@H](C(=O)N3CCCC3)C2)n1	3.7
CCOc1cc(C)nc(N2CCN(C(=O)CC)CC2)n1	6.1
Cn1ccc(C(=O)N2CCCC(Cc3cccc4ncccc34)C2)n1 (stereo not drawn)	-6.49
CCn1ccnc1CN1CCN(CCOc2ccccc2OC)CC1	7.32
O=S(=O)(N(Cc1ccccn1)C1CC1)N1CCCC1c1ccco1 (stereo not drawn)	18.3
Cn1ncc2c(=O)[nH]c(CN3CCCC3Cc3ccccc3)nc21 (stereo not drawn)	18.5
CC1CN(CC(=O)Nc2cccnc2)CCN1c1nccs1 (stereo not drawn)	-1.22

molecular target: Chromo domain-containing protein 1 (Saccharomyces cerevisiae (strain ATCC 204508 / S288c) (Baker's yeast)) (UniProt P32657); experiment: ScCHD-1 Enzyme Inhibition Assay; assay type: functional; set-up: scale not given: in the data most compounds retested in dose-response had high values; conditions: 30 µM
Sequence (P32657 whole entry, the tested form may be a part): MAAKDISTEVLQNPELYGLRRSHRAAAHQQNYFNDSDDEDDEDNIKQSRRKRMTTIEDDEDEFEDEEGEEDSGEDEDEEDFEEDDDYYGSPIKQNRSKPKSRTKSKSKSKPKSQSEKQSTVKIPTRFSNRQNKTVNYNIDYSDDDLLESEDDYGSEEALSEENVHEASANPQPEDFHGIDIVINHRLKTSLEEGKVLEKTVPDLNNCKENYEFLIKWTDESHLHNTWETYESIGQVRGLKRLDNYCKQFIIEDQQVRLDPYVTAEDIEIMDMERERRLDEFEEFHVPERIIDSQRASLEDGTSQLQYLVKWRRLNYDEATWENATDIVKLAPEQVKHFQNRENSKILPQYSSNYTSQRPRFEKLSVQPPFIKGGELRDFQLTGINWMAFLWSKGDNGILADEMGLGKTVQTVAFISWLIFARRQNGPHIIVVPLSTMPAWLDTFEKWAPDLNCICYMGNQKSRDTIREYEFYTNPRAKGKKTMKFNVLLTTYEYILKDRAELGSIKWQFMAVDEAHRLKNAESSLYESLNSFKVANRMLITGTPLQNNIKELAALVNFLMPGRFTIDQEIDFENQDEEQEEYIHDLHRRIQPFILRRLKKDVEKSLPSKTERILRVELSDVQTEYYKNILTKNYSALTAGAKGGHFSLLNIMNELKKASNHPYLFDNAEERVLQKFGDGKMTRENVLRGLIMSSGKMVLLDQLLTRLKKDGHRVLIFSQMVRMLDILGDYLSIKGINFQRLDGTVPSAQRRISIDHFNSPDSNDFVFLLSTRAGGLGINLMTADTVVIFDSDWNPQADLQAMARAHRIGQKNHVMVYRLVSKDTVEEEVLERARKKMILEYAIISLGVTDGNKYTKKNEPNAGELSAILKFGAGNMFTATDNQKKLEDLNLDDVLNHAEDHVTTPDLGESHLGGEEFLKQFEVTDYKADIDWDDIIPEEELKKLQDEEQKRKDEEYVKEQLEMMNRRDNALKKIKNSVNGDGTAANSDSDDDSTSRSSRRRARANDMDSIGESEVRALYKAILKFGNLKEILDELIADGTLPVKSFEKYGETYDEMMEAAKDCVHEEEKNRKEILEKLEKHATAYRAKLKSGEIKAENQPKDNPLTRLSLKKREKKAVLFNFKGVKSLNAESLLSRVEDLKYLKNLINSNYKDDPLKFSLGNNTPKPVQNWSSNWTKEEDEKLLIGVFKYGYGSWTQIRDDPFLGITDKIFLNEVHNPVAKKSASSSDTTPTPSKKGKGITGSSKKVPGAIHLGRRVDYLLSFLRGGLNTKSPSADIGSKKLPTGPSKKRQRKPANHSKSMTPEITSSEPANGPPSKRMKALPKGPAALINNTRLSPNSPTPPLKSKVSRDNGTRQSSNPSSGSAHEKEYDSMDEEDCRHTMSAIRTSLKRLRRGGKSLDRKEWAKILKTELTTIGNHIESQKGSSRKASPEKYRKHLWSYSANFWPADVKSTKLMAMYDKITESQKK

SMILES	Percent Effect [%]
CCn1cnnc1CNC(=O)N1CCC(Cc2cccnc2)CC1	8.62
Cc1nc(CN2CCCC(NCc3c(C)nc4sccn34)C2)no1 (stereo not drawn)	-6.87
Cn1nc2c(cc1=O)CN(CCc1nc3ccccc3c(=O)[nH]1)CC2	-7.87
COc1ccc(CNC(=O)NCc2c(C)cc(C)[nH]c2=O)cc1	3.42
CN(C)C(=O)NC1COC2(CCN(Cc3nccn3C)CC2)C1 (stereo not drawn)	0.228
O=C(CN1CCC(C(=O)c2cc(F)ccc2F)CC1)NC1CCCC1	-3.84
CCN1C[C@H]2CCN(C(=O)NC3CCCC3)CC[C@H]2S1(=O)=O	-7.62
CCC1=N[C@@]2(CC[C@@H]3CN(Cc4ccccc4F)C[C@@H]32)C(=O)N1CC	-6.7
CN1CCC(Oc2ccc(NC(=O)c3ccccc3Br)cc2)CC1	-4.57
Cc1cc(C(=O)NCC2COCc3c(C)nnn3C2)no1 (stereo not drawn)	-0.439
Cc1cnc(CNC(=O)NCc2cccnc2N(C)C)s1	2.89
CCCNC(=O)N1CCN(Cc2cc(C)no2)CC1	-7.68
COc1cccc2c1ccn2CCC(=O)N1CCCC(C(=O)O)C1 (stereo not drawn)	-6.61
Cc1csc(CNC(=O)NCC(O)c2cccc(Cl)c2)n1 (stereo not drawn)	-0.155
Cc1noc(Cl)c1CCC(=O)N1CCN(c2ncccn2)CC1	1.74
Cc1ccccc1-c1cncc(C2CCN(C)CC2)n1	-11.8
Cc1ccc(CN2CCOC3(CCCN(C(=O)c4ccco4)C3)C2)s1 (stereo not drawn)	-2.11
CS(=O)(=O)NCc1nnc2n1CCN(CC1CC1)C2	-2.16
Cc1ccc(=O)n(CC2(O)CCN(Cc3cnc(C)nc3)CC2)n1	5.12
CN(C)S(=O)(=O)N1CCCC1CC(=O)c1cccs1 (stereo not drawn)	-1.64

SMILES	Percent Effect [%]
COc1cc(CNC2CCc3nc(C(C)C)nn3C2)cc2c1OCO2 (stereo not drawn)	-3.88
CCOCC1CN(Cc2ccoc2)Cc2nn(CC3CC3)cc21 (stereo not drawn)	0.75
O=C(c1cc(COc2ccc3c(c2)OCO3)[nH]n1)N1CCCC1	-1.77
CCCS(=O)(=O)N1CCC(NC(=O)c2cc(C)c(CC)s2)CC1	1.12
CCOC(=O)C1CCN(C(=O)Cn2ccc3cc(Br)ccc32)CC1	-13.5
CCOc1cc(C)ccc1NC(=O)N(C)Cc1cnn(C)c1	-9.07
COc1ccc(C(=O)N2CCC(Nc3ccc(C)nn3)CC2)c(F)c1	-10.7
CC(C)CCc1noc(CN2CCCN(C(=O)c3ccco3)CC2)n1	-3.57
Cc1noc2nc(C3CCN(Cc4ccncc4)CC3)cc(C(F)F)c12	-4.82
COCC1CN(Cc2ccc(C)o2)Cc2cn(C)nc21 (stereo not drawn)	-7.5
Cc1cnn(CCNCc2ccccc2Oc2cccnc2)c1	-26
CN(CCCC#N)C1CCCN(Cc2noc(C3CC3)n2)C1 (stereo not drawn)	-5.25
Cc1cc(C)nc(CCNC(=O)[C@H]2CNC[C@@H](C(=O)N3CCCC3)C2)n1	-3.88
CCOc1cc(C)nc(N2CCN(C(=O)CC)CC2)n1	7.75
Cn1ccc(C(=O)N2CCCC(Cc3cccc4ncccc34)C2)n1 (stereo not drawn)	-12
CCn1ccnc1CN1CCN(CCOc2ccccc2OC)CC1	-2.76
O=S(=O)(N(Cc1ccccn1)C1CC1)N1CCCC1c1ccco1 (stereo not drawn)	-5.26
Cn1ncc2c(=O)[nH]c(CN3CCCC3Cc3ccccc3)nc21 (stereo not drawn)	-6.42
CC1CN(CC(=O)Nc2cccnc2)CCN1c1nccs1 (stereo not drawn)	13.7
